Screening results: PubChem BioAssay, The Scripps Research Institute Molecular Screening Center
Shown are actives, neighbours in structure and some others; about 3.4% of the full set was active somewhere.
PAFAH1B2 inh = PAFAH1B2 enzyme inhibitors, primary screen, biochemical, fluorescence polarization, human; recombinant PAFAH1B2, FP-rhodamine activity probe; inhibition, % at 3.39 µM; AID 492953, 2010; Platelet-activating factor acetylhydrolase IB subunit alpha2 (Homo sapiens), P68402; 340,000 compounds, 1.2% hits;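 active means inhibition above the mean of all tested compounds plus 3 SD, cut at about 24% in these data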
PP5 inh = PP5 phosphatase inhibitors, primary screen, biochemical, fluorescence | purified PP5c, OMFP substrate fluorescence | Serine/threonine-protein phosphatase 5 (Homo sapiens), P53041 | inhibition, % at 6.7 µM | 320,000 compounds, 0.18% hits | AID 1987, 2009;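 active means inhibition above the campaign's mean inhibition across all tested compounds plus 3 SD, cut at about 9.5% in these data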
PAFAH2 FP inh = PAFAH2 enzyme inhibitors, primary screen, biochemical, fluorescence polarization, human. 340,000 compounds, 0.99% hits. inhibition, % at 3.39 µM. recombinant PAFAH2, FP-rhodamine activity probe;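 active means inhibition above the mean over all tested compounds plus 3 SD, cut at about 30% in these data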;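 further: inhibitors block probe labeling of enzyme so polarization drops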
PAFAH1B3 inh = PAFAH1B3 enzyme inhibitors, primary screen, biochemical, fluorescence polarization, human | Platelet-activating factor acetylhydrolase IB subunit alpha1 (Homo sapiens), Q15102 | recombinant PAFAH1B3, FP-rhodamine probe | inhibition, % at 3.39 µM | 340,000 compounds, 0.28% hits;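 active means inhibition above the screen-wide average of all tested compounds plus 3 SD, cut at about 25% in these data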
Target sequence (Q15102 whole entry, looked up): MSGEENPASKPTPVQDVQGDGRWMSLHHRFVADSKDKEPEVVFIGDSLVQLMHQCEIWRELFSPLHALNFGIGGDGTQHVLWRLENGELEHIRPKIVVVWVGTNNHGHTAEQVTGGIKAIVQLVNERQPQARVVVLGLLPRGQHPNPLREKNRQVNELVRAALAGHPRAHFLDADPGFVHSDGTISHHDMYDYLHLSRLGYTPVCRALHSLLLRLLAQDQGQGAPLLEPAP
pPAFAH inh = pPAFAH enzyme inhibitors, primary screen, biochemical, fluorescence polarization, human; Platelet-activating factor acetylhydrolase (Homo sapiens), Q13093; recombinant pPAFAH, FP-rhodamine probe fluorescence polarization; inhibition, % at 3.39 µM; 330,000 compounds, 1.5% hits; AID 463082, 2010;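 active means inhibition above the mean inhibition across the screen plus 3 SD, cut at about 25% in these data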;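 further: inhibitors block binding of the rhodamine activity-based probe so polarization drops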
PP1 inh = PP1-alpha phosphatase inhibitors, primary screen, counter-screen for PP5 inhibitor project, biochemical, fluorescence, OMFP substrate, single point; AID 2235, 2010; inhibition, % at 6.7 µM; Serine/threonine-protein phosphatase PP1-alpha catalytic subunit (Homo sapiens), P62136; 320,000 compounds, 0.9% hits; purified PP1alpha;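 active means inhibition above the mean inhibition of all tested compounds plus 3 SD, computed separately for each screening campaign, cut at about 15% in these data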
Target sequence (P62136 whole entry, looked up): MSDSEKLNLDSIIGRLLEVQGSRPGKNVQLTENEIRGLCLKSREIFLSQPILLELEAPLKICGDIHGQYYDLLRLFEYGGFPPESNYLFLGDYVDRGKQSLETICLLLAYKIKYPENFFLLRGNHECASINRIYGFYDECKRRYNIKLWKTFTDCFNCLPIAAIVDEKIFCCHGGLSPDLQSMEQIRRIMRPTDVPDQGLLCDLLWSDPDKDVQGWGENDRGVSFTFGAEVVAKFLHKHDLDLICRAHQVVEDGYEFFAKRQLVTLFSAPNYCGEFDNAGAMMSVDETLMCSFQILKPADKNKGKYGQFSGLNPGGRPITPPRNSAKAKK
PP1 inh confirm = PP1 phosphatase inhibitors, confirmation, biochemical, fluorescence, OMFP substrate, triplicate. shares compounds with PP1 inh. purified PP1alpha. inhibition, % at 6.7 µM. 1,900 compounds, 52% hits. AID 2358, 2010;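 active means mean PP1 inhibition above a set limit taken from the earlier primary screen, cut at about 15% in these data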
PP5 counter = PP5 phosphatase inhibition by PP1 hits, confirmation, counter-screen for PP1 inhibitor project, biochemical, fluorescence, triplicate; shares compounds with PP1 inh; inhibition, % at 6.7 µM; 1,900 compounds, 4% hits; purified PP5c, OMFP fluorescence;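 active means mean PP5 inhibition over triplicate wells above about 9.5% taken from the earlier PP1 screen, limit read from the data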
A number is an active result; . = inactive; / = not tested or not shown.

SMILES | PAFAH1B2 inh | PP5 inh | PAFAH2 FP inh | PAFAH1B3 inh | pPAFAH inh | PP1 inh | PP1 inh confirm | PP5 counter
CSc1nc(-c2ccccc2)nn1C(=O)c1ccco1 | . | . | . | . | . | . | / | /
CCOC(=O)C1CCN(C(=O)/C=C/c2ccccc2)CC1 | . | . | . | . | . | . | / | /
CCOC(=O)c1cnc2c(C)c(-c3ccccc3)[nH]n2c1=O | . | . | . | . | . | 48.5 | 33.9 | .
Cc1cc(C(=O)O)c(C)n1-c1ccccc1 | . | . | . | . | . | . | / | /
COc1ccc2c(c1)c(C(=O)N/N=C/c1ccc(Br)cc1)c(C)n2C | . | . | . | . | . | . | / | /
COc1cc(/C=C2/SC(=Nc3ccc(O)cc3)NC2=O)ccc1O | . | . | . | . | . | 22.7 | 24.2 | .
O=C1c2cccc3cccc(c23)C(=O)N1CC1CCN(CC(O)COc2ccc3ccccc3c2)CC1 (stereo not drawn) | . | . | . | . | . | 34.0 | . | .
O=c1c(-c2ccccc2)c(-c2ccccc2)oc2cc(O)cc(O)c12 | . | . | . | . | . | . | / | /
O=C(NC[C@@H]1CC[C@@H](Cc2ccc(-c3ccccc3)cc2)O1)Nc1ccc(Br)cc1 | . | / | . | . | . | / | / | /
COc1ccc(C)cc1NC(=O)CN(C)S(=O)(=O)c1cc(C)ccc1OC | . | . | . | . | . | . | / | /
COc1ccc(/C=N\NC(=O)c2ccccc2Br)cc1COc1ccccc1 | . | . | . | . | . | . | / | /
O=C(N/N=C/c1cccc([N+](=O)[O-])c1)c1cc(-c2ccc3c(c2)OCO3)n[nH]1 | . | . | . | . | . | 20 | 25 | .
O=C(/C=C/c1ccc(Cl)cc1)NC(=S)Nc1ccc(NC(=O)c2ccco2)cc1 | . | . | . | . | . | 21 | 24 | .
C=CCOc1cccc(C2C(C(=O)c3ccc(C)o3)=C(O)C(=O)N2c2nccs2)c1 (stereo not drawn) | . | . | . | . | . | 22 | 15 | .
CCC1(C)NC(=O)N(CC(=O)Nc2sc3c(c2C(=O)OC)CCCCC3)C1=O (stereo not drawn) | . | . | . | . | . | . | / | /
O=C(Nc1cccc(NC(=O)c2ccc(Br)o2)n1)c1ccc(Br)o1 | . | . | . | . | . | 35 | 31 | .
CC1=NN(c2ccc(C(=O)O)cc2)C(=O)/C1=C\c1ccc(OC(=O)c2cccs2)cc1 | . | . | . | . | . | 29 | 18 | .
COc1ccc(Oc2nc(-c3ccccn3)ncc2OC)cc1 | . | . | . | . | . | 21.5 | 32.2 | .
CC(C)(C)OCC(O)CN1CCN(C(=O)c2ccccc2)CC1 (stereo not drawn) | . | . | . | . | . | . | / | /
Cc1cccc(-n2c(-c3ccncc3)n[nH]c2=S)c1C | . | . | . | . | 29.6 | 18.6 | . | .
Cc1cc(C(=O)OCC(=O)N2CCC(c3ccccc3)=N2)ccc1[N+](=O)[O-] | . | . | . | . | . | . | / | /
Cc1cc(C)cc(C(=O)N(CCc2ccccc2)C2CC3CCC(C2)N3C)c1 (stereo not drawn) | . | . | . | . | . | . | / | /
O=C(COC(=O)C1CCCCC1)NCc1ccc(Cl)cc1 | . | / | . | . | . | / | / | /
COc1cc(/C=C2\SC(=S)N(C(C(=O)O)c3ccccc3)C2=O)ccc1O (stereo not drawn) | . | . | . | . | . | . | / | /
CCCC(=O)NC(c1ccc(Cl)cc1Cl)c1ccc2cccnc2c1O (stereo not drawn) | . | . | . | . | . | 26 | 21 | .
SMILES | PAFAH1B2 inh | PP5 inh | PAFAH2 FP inh | PAFAH1B3 inh | pPAFAH inh | PP1 inh | PP1 inh confirm | PP5 counter
CCCc1cc(=O)oc2cc(OC(C)C(=O)NCC3CCC(C(=O)O)CC3)c(Cl)cc12 (stereo not drawn) | . | . | . | . | . | . | / | /
COc1ccc(C(=O)Nc2cccc(/C=C(\CCC(=O)O)c3nc4ccccc4s3)c2)cc1 | . | . | . | . | . | 23 | . | .
NC(=O)c1c(NC(=O)c2cc3ccccc3o2)sc2c1CCC2 | . | . | . | . | . | . | / | /
O=C(CN1C(=O)NC2(CCCC2)C1=O)OCCOc1cccc(Cl)c1 | . | . | . | . | . | 18 | . | .
COc1ccc(C2C(C#N)=C(N)Oc3c2ccc2cccnc32)cc1OC (stereo not drawn) | . | . | . | . | . | . | / | /
COc1cc(OC)c(OC)cc1CN1CCN(S(=O)(=O)c2ccc(NC(C)=O)cc2)CC1 | . | . | . | . | . | . | / | /
Cc1ccccc1NC(=S)NCC1CCN(C(C)c2ccccc2)C1 (stereo not drawn) | . | . | . | . | . | 25.0 | . | .
COc1cnc(-c2ccccn2)nc1Oc1c(C)cccc1C | . | . | . | . | . | 18.8 | 25.2 | .
Cc1nn(-c2ccccc2)c(Cl)c1/C=C1\SC(=S)NC1=O | . | . | . | . | . | . | / | /
O=C(CN1CCCN(Cc2ccc(F)cc2Cl)C1=O)NC1CCCCCC1 | . | . | . | . | . | 43 | . | .
O=C(O)CCCN1C(=O)/C(=C\c2ccccc2OCc2ccccc2)SC1=S | . | . | . | . | 29 | 19 | . | .
Cc1nc(-c2cccs2)ccc1C(=O)O | . | . | . | . | . | . | / | /
CCCCCCCCn1ccc(=N)cc1 | . | . | . | . | . | . | / | /
CC1(C)Cc2c(C#N)c(N3CCN(C(=O)c4ccco4)CC3)nc(-c3ccco3)c2CS1 | . | . | . | . | 31.9 | 19.3 | . | .
CC(NC(=O)C1CC1)C(c1cccs1)N1CCN(c2ccccc2)CC1 (stereo not drawn) | . | . | . | . | . | 46.6 | . | .
Cc1csc2c(N3CCN(S(=O)(=O)c4ccc(Cl)cc4)CC3)ncnc12 | . | . | . | . | . | . | / | /
c1ccc(-c2cc(-c3nnc4n3N=C(c3ccc5ccccc5c3)CS4)[nH]n2)cc1 | . | . | . | . | . | 30.5 | 22.5 | .
Cc1cccc(NC(=O)c2ccc(NS(=O)(=O)c3c(C)noc3C)cc2)c1 | . | . | . | . | . | . | / | /
